Our source for the inhibition values is PubChem BioAssay AID2069 (Sanford-Burnham Center for Chemical Genomics, 2009).

Molecules are shown by their SMILES. The campaign covered roughly 1,200 compounds. About 210 (18%) were called active. No stated cut-off is given here; in the data, active means inhibition above about 30%; inactive means the rest. Only a sample is shown.

The assay is described as follows: fluorescence readout artefact check – biochemical, HTRF, uHTS, artefact control for SUMOylation inhibitor project, confirmation (AID 2069). The following applies: HTRF interference counterscreen, at 35 µM, active compounds read high.
As for `CCC(C)n1c(NC(=O)c2ccccc2)c(C#N)c2nc3ccccc3nc21` (centres undefined), the inhibition was 11.8% (inactive). `O=C(Nc1ccc(Br)cc1)c1ccc(N2C(=O)C3CC=C(Cl)CC3C2=O)cc1` (centres undefined): the inhibition is -0.95% (inactive). Turning to `O=C1C=C(O)c2c(O)cccc2C1=O`, the inhibition was -24.9% (inactive). Turning to `O=C1/C(=C/c2ccco2)Oc2c1ccc(O)c2CN1CCCCC1`, the inhibition is 37.6% (active).

Turning to `O=C1C=C(NCc2ccccc2)c2ccccc2C1=O`, the inhibition was -1.95% (inactive). Consider `C[n+]1cccc2ccc3c(c21)OC(N)=C(C#N)C3c1ccccc1` (centres undefined), for which the inhibition was -12.1% (inactive). On to `O=C(O)CCCN1C(=O)/C(=C/C=C/c2ccco2)SC1=S`, for which the inhibition is 11.7% (inactive).

As for `O=[N+]([O-])c1c(NCCO)cc(N2CCCCCC2)c2nonc12`, the inhibition was 22.4% (inactive). The figure for `CCOc1ccc(N2CC(C(=O)NCc3ccc(F)cc3)CC2=O)cc1` (centres undefined) is 34.9% (active); for `O=C(NC1(O)C(=O)c2ccccc2C1=O)c1ccc(C(F)(F)F)cc1` it is 56.5% (active); for `Oc1ccc(C=Nc2cccc3ccccc23)c(O)c1` it is 0.55% (inactive).

With `O=c1nc(Nc2ccc(Br)cc2)sc2ccc([N+](=O)[O-])cc12`, the inhibition was -4% (inactive). As for `N#Cc1c(NC(=O)CSc2ncnc3sccc23)oc(-c2ccco2)c1-c1ccco1`, the inhibition was 7.1% (inactive).

Consider `CCN(CC)S(=O)(=O)c1ccc(C)c(NC(=O)CSc2ncc(C(F)(F)F)cc2Cl)c1`, for which the inhibition was -6.95% (inactive).

Regarding `S=c1[nH]nc(-c2cccnc2)n1/N=C/C=C/c1ccco1`, the inhibition is -1.7% (inactive). For `CCOc1cc(/C=C2\C(=O)N(c3ccc(C(N)=O)cc3)N=C2C)ccc1OC(=O)c1cccs1`, the inhibition is -9.6% (inactive). The figure for `COc1ccc2c(c1)CC/C(=C\Nc1ccc3c(c1)OCO3)C2=O` is -3.55% (inactive); for `O=[N+]([O-])c1ccc2[nH]c(O)c(N=NC(=S)Nc3cccnc3)c2c1` it is -5.4% (inactive). For the compound `COc1cc(Br)c(C(=O)c2nccc3cc(OC)c(OC)cc23)cc1OC`, the inhibition was 3.15% (inactive). The figure for `O=C(CC1S/C(=N/N=C/C=C/c2ccccc2)NC1=O)Nc1ccc(Cl)c(Cl)c1` (centres undefined) is -11.6% (inactive); for `Cc1ccc(-c2cc(-c3ccccc3O)nc(N/N=C/c3cccnc3)n2)cc1` it is 52.2% (active). With `CCOC(=O)c1c(CSc2ccccc2)n(C)c2cc(Br)c(OCC(O)CNC(CO)(CO)CO)cc12` (centres undefined), the inhibition was 0.05% (inactive). On to `Oc1ccccc1N=Cc1c(O)ccc2ccccc12`, for which the inhibition was -5.9% (inactive).

In the case of `Cc1ccc(NC(=O)c2ccccc2OCC(=O)Nc2cccc(Cl)c2C)nc1`, the inhibition is 7.7% (inactive). `O=[N+]([O-])c1cc2c(cc1/C=N/n1c(-c3ccccn3)n[nH]c1=S)OCO2`: the inhibition is 0.15% (inactive). In the case of `Cn1c(=O)n(C)c2cc(S(=O)(=O)NCCO)ccc21`, the inhibition was -3.1% (inactive). The figure for `Cn1nccc1NC(=O)Nc1cccc(Br)c1` is 46.4% (active); for `CCN(CC)C(=O)C1CCCN(C(=O)Nc2ccc3nsnc3c2)C1` (centres undefined) it is 17.5% (inactive); for `COCCn1c(N)c(C(=O)OCc2ccccc2)c2nc3ccccc3nc21` it is 16% (inactive).

For the compound `CCOCCCNC1=C(Cl)C(=O)c2ccccc2C1=O`, the inhibition was -7.4% (inactive). For `CN(C)/C=N/c1nc2nccc(-c3cccc(Cl)c3)n2n1`, the inhibition is 57.1% (active). The figure for `NC(=O)CC(NC(=O)Cc1cccc2ccccc12)c1ccc(NC2CCCCCC2)c([N+](=O)[O-])c1` (centres undefined) is 6.15% (inactive); for `Cc1ccc(S(=O)(=O)C(C#N)c2nc3ccccc3nc2N2CCCC2)cc1` (centres undefined) it is -7.1% (inactive). Regarding `COCCNC(=S)Nc1cccc2cnccc12`, the inhibition is 4.9% (inactive). Take `CN(C)c1cc(N/N=C/c2ccccc2C(F)(F)F)nc(N(C)C)n1`: the inhibition is -2.9% (inactive). Regarding `Cc1ccc(NC(=S)Nc2cccc3ccccc23)cc1F`, the inhibition is -5.85% (inactive). `Cc1cc(NCCO)c2cc(O)ccc2n1`: the inhibition was 57.5% (active).

For the compound `CCc1nc2sc(C(C)=O)c(N)c2c2c1CCCC2`, the inhibition is 9.65% (inactive). For `Cc1ccc(-n2nc3ccc(N)cc3n2)c(C)c1`, the inhibition is 59.3% (active).

Regarding `Cc1ccc(S(=O)(=O)NNC(=O)Nc2cccc3ccccc23)cc1`, the inhibition was 4.05% (inactive).

For the compound `Cc1[nH]n(-c2ccccc2)c(=O)c1C(c1cccc([N+](=O)[O-])c1)c1c(C)[nH]n(-c2ccccc2)c1=O`, the inhibition was -11.2% (inactive). Regarding `Oc1ccc(NCc2cccc(OCc3ccccc3)c2)cc1`, the inhibition was -19.4% (inactive).

With `O=C(Nc1ccc(Cl)c(Cl)c1)Nn1cnnc1`, the inhibition is 41.3% (active). As for `Oc1cccc(C=Nc2cccc3ccccc23)c1O`, the inhibition was 8.55% (inactive).

`COc1ccc(-n2c(N)c(C(=O)NCC3CCCO3)c3nc4ccccc4nc32)c(OC)c1` (centres undefined): the inhibition is 24.9% (inactive).

As for `COc1ccc2c(c1)Cc1sc(NC(=O)c3ccccc3)nc1-2`, the inhibition is 13.9% (inactive).

For `NNc1nc2c(Cl)ccc(Cl)c2s1`, the inhibition was -0.55% (inactive). Turning to `[O-]/C(=C(\C(=S)Nc1cccc2ccccc12)[n+]1cccc(CO)c1)c1ccc(Cl)s1`, the inhibition was -14.8% (inactive). As to `CCOc1ccc(C2C=C(c3ccccc3)Nc3ncnn32)cc1` (centres undefined), the inhibition was 50.8% (active). The figure for `COc1cccc(Cn2cccc(NC(=O)NC3CCCCC3)c2=O)c1` is -4.4% (inactive); for `O=C1CC(N2CCOCC2)=NN1c1ccc([N+](=O)[O-])cc1` it is -12.8% (inactive); for `O=C1/C(=N\S(=O)(=O)c2cccs2)C([n+]2cccc(Cc3ccccc3)c2)=C([O-])c2ccccc21` it is 22% (inactive). The figure for `O=C(O)CSc1cc(C(=O)c2ccccc2O)cn2c(=O)c3c(-c4ccccc4)csc3nc12` is 7.6% (inactive); for `O=C(Cc1ccccc1)Nc1nnc(-c2ccco2)s1` it is 13.9% (inactive); for `CCOc1ccc(/C=N/NC(=O)c2cc(-c3ccco3)nc3ccccc23)cc1` it is 15.3% (inactive). Take `COc1cc(/C=C2/C(=O)N(c3ccc([N+](=O)[O-])cc3)N=C2N2CCOCC2)ccc1O`: the inhibition was -19.4% (inactive). Turning to `CCN(Cc1cc(=O)n2ccsc2n1)c1cccc2ccccc12`, the inhibition is 1.45% (inactive). Regarding `Cc1ccc(C(=O)c2c3ccc(N)cc3nn2CCC(N)=O)cc1`, the inhibition was 14.2% (inactive). For `Oc1ccc(Br)cc1CNc1cccc2cccnc12`, the inhibition is -17.6% (inactive).

Take `O=c1c(-c2c(O)cc(O)c3c(=O)cc(-c4ccc(O)cc4)oc23)c(-c2ccc(O)cc2)oc2cc(O)cc(O)c12`: the inhibition is 35.6% (active).

As for `O=C(N/N=C/c1cc(Br)cc(Br)c1O)c1ccncc1`, the inhibition is 12.4% (inactive). With `Cc1cc[n+](-c2[nH]c(=O)sc2/C=N/N=C(\[O-])c2ccncc2)cc1`, the inhibition was -1.55% (inactive). In the case of `O=c1[nH]c(=S)[nH]c(O)c1N=Nc1ccc(-c2ccccc2)cc1[N+](=O)[O-]`, the inhibition was 16.1% (inactive). Consider `CCCCCCC#Cc1cncc(C(=O)NNC(=O)Nc2cc(Cl)cc(Cl)c2)c1`, for which the inhibition is -17% (inactive).

For the compound `Cc1cccc(NC(=O)/C(C#N)=C/c2cn(CC(=O)NCc3ccco3)c3ccccc23)c1C`, the inhibition was 13.7% (inactive). As to `Cc1nc2ccc(-c3nc4cc(N)ccc4o3)cc2[nH]1`, the inhibition was 54.3% (active).

Consider `CC(C)Cn1c(N)c(C(=O)NCC2CCCO2)c2nc3ccccc3nc21` (centres undefined), for which the inhibition was 34% (active). For `O=C(O)c1cc(Cl)c(Cl)cc1C(=O)Nc1cccc2ncccc12`, the inhibition was 2.4% (inactive). For `COc1ccc2c(C)c(C(=O)NCC(C)O)oc2c1OC` (centres undefined), the inhibition was 38% (active). As to `Cc1ccc(C(=O)NC2(O)C(=O)c3ccccc3C2=O)cc1C`, the inhibition is 29.6% (inactive). In the case of `Cc1ccc(-c2nc3ccccc3o2)cc1NC(=O)c1ccc2c(c1)OCO2`, the inhibition was 16.6% (inactive).

Consider `O=C(O)c1cccc(N2C(=O)/C(=C/c3ccc(SCc4ccc(Cl)cc4)o3)SC2=S)c1`, for which the inhibition was 14.9% (inactive). With `COc1ccccc1NC(=O)CSc1ccc2nnc(-c3ccccn3)n2n1`, the inhibition is -3.25% (inactive). As for `Oc1ccc(/C=N/Nc2cc(N3CCCC3)nc(N3CCCC3)n2)cc1`, the inhibition was 6.25% (inactive). For `Cc1c(O)ccc2c(CC(=O)N[C@@H](Cc3ccc(O)cc3)C(=O)O)cc(=O)oc12`, the inhibition was 39.9% (active). Consider `CCOc1cccc(CNc2ccc(O)cc2)c1OCc1ccc(Cl)cc1Cl`, for which the inhibition is 17.7% (inactive). With `O=c1cc(-c2ccc(F)cc2)[nH][nH]1`, the inhibition is -7.15% (inactive).

In the case of `O=C(COc1ccc(Cl)cc1)Nc1nnc(-c2ccc3c(c2)CCCC3)o1`, the inhibition was -7.05% (inactive). On to `CCOc1cc(/C=C2/C(=O)N(c3ccccc3)N=C2C)ccc1OC(=O)c1ccco1`, for which the inhibition is -12.2% (inactive). For the compound `NC(=O)C1CCN(C2=C(NS(=O)(=O)c3ccc(Cl)cc3)C(=O)c3ccccc3C2=O)CC1`, the inhibition is -20.8% (inactive). The figure for `N#Cc1c(N2CCCCC2)nc(N)c2c(N)nc(SCC(=O)O)cc12` is 14.9% (inactive); for `Nc1ccc(-c2nc3ccc(N)cc3[nH]2)cc1` it is 66.3% (active); for `Cc1oc2c(c1C(=O)O)C(=O)c1ccccc1C2=O` it is -5.95% (inactive). The figure for `COc1ccc(Cn2c(C)c(C)c(C#N)c2NC(=O)Nc2ccc(F)cc2)cc1` is 1.75% (inactive).

For `COc1ccccc1Oc1c(C)oc2cc(OC(=O)c3ccco3)ccc2c1=O`, the inhibition was 36.7% (active). The figure for `CN1CCc2cc3c(c4c2[C@H]1[C@H](O)c1ccccc1-4)OCO3` is 1.95% (inactive); for `N#CC(c1nc2ccccc2nc1N1CCCC1)S(=O)(=O)c1ccccc1` (centres undefined) it is 1.75% (inactive); for `O=C(Nc1cccc2nsnc12)c1ccc(-c2cccc(Cl)c2)o1` it is 25.9% (inactive). Take `Cc1sc2nc3ccc(NCc4ccco4)nn3c(=O)c2c1C`: the inhibition was 44.4% (active).
